Laboratory results from the supplement of paper PMC6555819.

Legend:
Assay in all cases: PBM binding z-score (relative to random genomic background probes); higher = stronger binding; sequences stand for … in GC…GCGATTGACAGCGTAGAATGAAGG
[1] = test system: RARb homodimer (NR concentration 270 nM)
Procedure, shortened: (§1)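 Each nuclear receptor dimer, without ligand, was incubated for 1 h on custom Agilent 4×180K protein-binding microarrays. Binding was detected with antibodies against each partner (one per run), and scanned fluorescence was regression-normalized. The binding z-scores are referenced to random human genomic background probes.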

[2] = test system: RARg:RXRa (NR concentration 270 nM, RXRa partner concentration 90 nM)
Procedure, shortened: as §1

[3] = test system: RARg homodimer (NR concentration 270 nM)
Procedure, shortened: as §1

[4] = test system: RXRa DBDmut IVT, anti-RXR (DBD mutation: RXRa K156A/R161A, NR concentration 90 nM)
Procedure, shortened: as §1

[5] = test system: RXRa homodimer (NR concentration 180 nM)
Procedure, shortened: as §1

[6] = test system: THRa:RXRa (NR concentration 90 nM, RXRa partner concentration 90 nM)
Procedure, shortened: as §1

[7] = test system: THRa homodimer (NR concentration 90 nM)
Procedure, shortened: as §1

[8] = test system: VDR homodimer (NR concentration 270 nM)
Procedure, shortened: as §1

Row | Sequence | PBM binding z-score [1] | PBM binding z-score [2] | PBM binding z-score [3] | PBM binding z-score [4] | PBM binding z-score [5] | PBM binding z-score [6] | PBM binding z-score [7] | PBM binding z-score [8]
1 | TAGCCTAGGTCACTGGGCCAGTATAGTACGCATC | 3.06 | 3.92 | 4.68 | 0.296 | 2.8 | 2.92 | 0.878 | 0.192
2 | CCAGACAGGTGAAAAGGTAACTCAGCCTCGATTA | 1.49 | 1.96 | 0.973 | 0.272 | 1.52 | 0.971 | 0.514 | -0.0428
3 | ACTATTAGTTGACTTAGGGCATCCGATACGACGC | 0.597 | 0.218 | 0.979 | 0.909 | 0.613 | 0.97 | 0.239 | 0.435
4 | ATCTCTAGGTAAAAATAGTTCAGTGAATGCAAAT | 1.13 | 1.01 | 0.9 | 0.16 | 0.292 | 0.72 | 0.138 | 0.549
5 | CCTACTGGGCCAAGGTTATTGATCAGTCAAAGCA | 0.487 | 0.504 | 0.249 | -0.428 | 0.318 | 0.787 | 0.234 | -0.0593
6 | ATACCAAGGTGATCGTGAGGTCGGTGATACTAAC | 1.4 | 1.58 | 0.586 | -0.0984 | 0.701 | 2.63 | 1.81 | 0.911
7 | ACTTACGGGTTAACGAGGTTATAGCACGCGTATA | 1.62 | 2.26 | 1.43 | 1.02 | 3.01 | 3.09 | 0.992 | 1.96
